Assay [1] in a line: qHTS assay to identify small molecule agonists of the peroxisome proliferator-activated receptor delta (PPARd) signaling pathway - cell viability counter screen (AID 743211). Also: nearly all actives have a fitted effect of over 55% in size. Also: potency is read from the fitted curve at half-maximal effect. In a few lines:
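qHTS cell viability: PPARd-bla HEK293H; 17 h cpd, 37C; CellTiter-Glo, luminescence at 30 min RT.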
On the technique in general: Quantitative high-throughput screening tests each substance at several concentrations.

For assay [2], the target named is Peroxisome proliferator-activated receptor delta (Homo sapiens) (UniProt Q03181). Kind of assay: qHTS assay to identify small molecule agonists of the peroxisome proliferator-activated receptor delta (PPARd) signaling pathway (AID 743212; calls by dose curve). An outline of the steps:
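A PPARd-bla HEK293H line with beta-lactamase under an Upstream Activator Sequence is treated with compounds at 37 C. Substrate loading for 2 h at room temperature precedes the fluorescence measurement.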

Assay [3] shares this target. Kind of assay: qHTS assay to identify small molecule antagonists of the peroxisome proliferator-activated receptor delta (PPARd) signaling pathway (AID 743215; active = well fitted inhibition curve with a large enough effect in the signal ratio in the repeat runs, not every such curve was filed as active; the % refers to the signal ratio;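 also: cells stimulated with agonist L165041 at 300 nM final during compound exposure; series mostly up to about 62 µM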). An outline of the steps: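 With L165041 present at 300 nM final, compounds were incubated 17 h at 37 C on PPARd UAS-bla HEK293H cells. A FRET-based beta-lactamase substrate was then applied for 2 h at room temperature and fluorescence intensity recorded.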

Assay [4] can be described thus: qHTS assay to identify small molecule agonists of the farnesoid-X-receptor (FXR) signaling pathway - cell viability counter screen (AID 743218). Also: nearly all actives have a fitted effect of over 45% in size. Also: potency is read from the fitted curve at half-maximal effect. An outline of the steps:
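After 16 h at 37 C with test compounds, FXR-bla HEK 293T cells were given LiveBLAzer B/G substrate for 2 h at RT and then CellTiter-Glo; luminescence was taken after 30 min.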

A short description of assay [5]: qHTS assay to identify small molecule antagonists of the farnesoid-X-receptor (FXR) signaling pathway - cell viability counter screen (AID 743221; active = well fitted cell-killing curve with a large enough effect in the repeat runs, not every such curve was filed as active; also: nearly all actives have a fitted effect of over 50% in size; also: potency is read from the fitted curve at half-maximal effect). An outline of the steps: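 After a 5 h settling period, FXR-bla HEK 293T cells receive compound and chenodeoxycholic acid (50 uM final) and incubate 16 h at 37 C; CellTiter-Glo luminescence, read after 30 min at room temperature, reports cell viability.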

A short description of assay [6]: qHTS assay to identify small molecule antagonists of the peroxisome proliferator-activated receptor delta (PPARd) signaling pathway - cell viability counter screen (AID 743213). Also: nearly all actives have a fitted effect of over 50% in size. Also: potency is read from the fitted curve at half-maximal effect. In a few lines: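 Luminescence from CellTiter-Glo, added after the bla read and incubated 30 min at room temperature, gives viability of HEK293H PPARd-bla cells exposed to compounds for 17 h at 37 C with 300 nM L165041.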

The target of assay [7] is Bile acid receptor (Homo sapiens) (UniProt Q96RI1). Kind of assay: qHTS assay to identify small molecule antagonists of the farnesoid-X-receptor (FXR) signaling pathway (AID 743217; active = well fitted inhibition curve with a large enough effect in the signal ratio in the repeat runs, not every such curve was filed as active; the % refers to the signal ratio). An outline of the steps: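 In this cell-based antagonist screen, inhibition of CDCA-driven (50 uM final) UAS-beta-lactamase expression in HEK 293T cells was measured by FRET fluorescence following 16 h compound exposure at 37 °C.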
Bile acid receptor (Homo sapiens), sequence (Q96RI1 whole entry, looked up): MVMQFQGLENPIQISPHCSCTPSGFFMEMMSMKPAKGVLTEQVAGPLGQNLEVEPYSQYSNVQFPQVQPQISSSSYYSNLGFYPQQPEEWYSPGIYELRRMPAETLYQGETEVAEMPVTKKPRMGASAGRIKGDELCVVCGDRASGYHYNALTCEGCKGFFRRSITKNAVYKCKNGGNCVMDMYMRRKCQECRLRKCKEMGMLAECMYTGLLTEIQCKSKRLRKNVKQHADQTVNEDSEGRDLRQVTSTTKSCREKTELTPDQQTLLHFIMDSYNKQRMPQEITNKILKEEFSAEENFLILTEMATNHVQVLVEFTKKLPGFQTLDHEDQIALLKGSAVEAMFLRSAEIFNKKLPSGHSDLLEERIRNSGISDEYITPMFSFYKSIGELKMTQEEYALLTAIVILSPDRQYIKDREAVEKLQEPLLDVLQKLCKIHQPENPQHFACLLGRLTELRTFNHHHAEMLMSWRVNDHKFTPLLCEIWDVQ

Assay [8] addresses Vitamin D3 receptor (Homo sapiens) (UniProt P11473). Description: qHTS assay to identify small molecule agonists of the vitamin D receptor (VDR) signaling pathway (AID 743222; calls by dose curve). In a few lines: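 VDR-bla cells were seeded, left 4 h, treated with compounds in DMSO for 16 h, incubated 2 h at RT with B/G FRET substrate, and read for fluorescence.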
The target is the same in assay [9]. Kind of assay: qHTS assay to identify small molecule antagonists of the vitamin D receptor (VDR) signaling pathway (AID 743223; active = well fitted inhibition curve with a large enough effect in the signal ratio in the repeat runs, not every such curve was filed as active; the % refers to the signal ratio). In a few lines: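 Reporter line VDR-bla; stimulus 1alpha,25-(OH)2 vitamin D3, 3 nM final; compound co-addition, 16 h 37C/5% CO2; LiveBLAzer B/G substrate 2 h RT; fluorescence intensity.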
The target in assay [10] is Bile acid receptor (Homo sapiens) (UniProt Q96RI1). Description: qHTS assay to identify small molecule agonists of the farnesoid-X-receptor (FXR) signaling pathway (AID 743220; active = well fitted activation curve with a large enough effect in the signal ratio in the repeat runs, not every such curve was filed as active; the % refers to the signal ratio). An outline of the steps: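 Beta-lactamase reporter under UAS control in GeneBLAzer FXR HEK 293T cells (5000/well) measured with LiveBLAzer FRET substrate after 2 h at room temperature. Compound exposure lasted 16 h at 37C.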

Values joined by “and” are separate entries in the source; they are usually repeats but may differ in a detail not shown here. Equal values may be shown once. Records with an inconclusive call do not appear. Active and inactive are the calls of the source. Unless noted, calls follow the shape of the dose curve; as a rule, active = well fitted curve in the direction sought with a large enough effect in the repeat runs; inconclusive = weak or mixed curves; inactive = no such curve, though single readings can be large; an effect the other way counts as inactive or inconclusive.

In PubChem BioAssay (Tox21) one finds Potency and outcome data, which are given here for 26 molecules.

Vitamin D3 receptor (Homo sapiens), sequence (P11473 whole entry, looked up): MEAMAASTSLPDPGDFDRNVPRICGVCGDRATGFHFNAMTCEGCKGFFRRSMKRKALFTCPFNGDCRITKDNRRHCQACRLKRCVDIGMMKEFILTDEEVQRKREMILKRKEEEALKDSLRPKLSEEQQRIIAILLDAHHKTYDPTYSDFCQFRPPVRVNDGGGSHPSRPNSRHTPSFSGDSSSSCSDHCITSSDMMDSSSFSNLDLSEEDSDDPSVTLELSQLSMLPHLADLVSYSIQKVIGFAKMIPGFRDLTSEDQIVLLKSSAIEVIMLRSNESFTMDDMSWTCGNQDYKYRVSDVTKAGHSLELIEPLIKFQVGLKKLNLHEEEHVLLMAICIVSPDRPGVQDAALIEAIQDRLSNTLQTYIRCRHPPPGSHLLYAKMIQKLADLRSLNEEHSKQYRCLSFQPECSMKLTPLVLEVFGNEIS
Peroxisome proliferator-activated receptor delta (Homo sapiens), sequence (Q03181 whole entry, looked up): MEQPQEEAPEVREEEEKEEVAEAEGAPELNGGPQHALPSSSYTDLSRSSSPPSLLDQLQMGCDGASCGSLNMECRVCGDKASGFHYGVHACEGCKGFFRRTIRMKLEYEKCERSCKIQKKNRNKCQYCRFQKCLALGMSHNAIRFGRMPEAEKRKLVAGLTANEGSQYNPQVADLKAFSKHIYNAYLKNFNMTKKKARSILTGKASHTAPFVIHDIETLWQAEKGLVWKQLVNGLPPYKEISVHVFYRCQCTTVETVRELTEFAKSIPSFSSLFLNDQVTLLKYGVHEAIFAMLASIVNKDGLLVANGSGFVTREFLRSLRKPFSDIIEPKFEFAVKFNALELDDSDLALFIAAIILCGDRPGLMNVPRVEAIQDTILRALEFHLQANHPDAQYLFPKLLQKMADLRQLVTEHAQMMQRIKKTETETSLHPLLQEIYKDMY

Regarding `O=C1OC(=O)c2cccc3cccc1c23`, the Potency entry in assay [1], in [3], in assay [4] and in assay [5] was “inactive” each time. Moreover, the outcome in [2] was inactive.
As for `CC1(C)C(=O)N(Br)C(=O)N1Br`, the Potency entry in assay [1], in [6], in assay [3], in [7], in [4] and in [5] was “inactive” in each case. Moreover, the Potency result in [8] is “inactive”. In addition, in [2], the outcome was inactive.
Turning to `O=Nc1ccc(NO)cc1`, the Potency entry in assay [1], in assay [6], in assay [4] and in [5] was “inactive” each time. Moreover, the result in assay [2] was inactive.
As to `Clc1ccc(C(c2ccccc2Cl)C(Cl)Cl)cc1` (configuration not stated), the Potency in assay [1] was 49 µM (active). Further, the result in [2] was inactive. Besides, the Potency result in [6], in assay [3], in assay [4] and in [5] was “inactive” each time.
Regarding `CCCCCCOc1ccc(O)cc1`, the Potency result in [1], in [3], in assay [4], in assay [5] and in assay [8] was “inactive” throughout. Besides, the result in [2] was inactive.
Take `CNC(=O)c1cc(Oc2ccc(NC(=O)Nc3ccc(Cl)c(C(F)(F)F)c3)cc2)ccn1`: the Potency is 15 µM (active) in assay [1], 10.6 µM (active) in [6] and 21.1 µM (active) in assay [4]. The molecule was classed as inactive in [2]. For the same molecule, the Potency result in [8] was “inactive”.
As to `Cn1cnc2ncnc(N)c21`, the Potency entry in assay [1], in assay [6], in assay [3], in assay [4], in assay [5] and in assay [8] was “inactive” throughout. Moreover, in assay [9], the Potency entry is “inactive”. In addition, the result in [2] was inactive.
Regarding `CN1CCN(C2Cc3ccccc3Sc3ccc(Cl)cc32)CC1` (configuration not stated), the Potency in assay [1] is 26.6 µM (active); in assay [4] it was 26.6 µM (active); in [5] it was 29.8 µM (active). Further, the result in assay [2] was inactive. Further, in assay [9], the Potency entry is “inactive”.
Consider `NCCCCCCNCCCCCCN`, for which the Potency entry in [1], in assay [3], in [7], in assay [4], in assay [8] and in assay [9] was “inactive” each time. Further, the result in assay [2] was inactive.
As to `CO[C@H]1C=CO[C@@]2(C)Oc3c(C)c(O)c4c(O)c(cc(O)c4c3C2=O)NC(=O)/C(C)=C\C=C/[C@H](C)[C@H](O)[C@@H](C)[C@@H](O)[C@@H](C)[C@H](OC(C)=O)[C@@H]1C`, the Potency result in [1], in assay [5] and in assay [9] was “inactive” each time. In [2], the outcome was inactive.
Take `CCNc1nc(NC(C)CC)nc(OC)n1` (configuration not stated): the Potency result in [1], in assay [4], in [8] and in [9] was “inactive” in each case. The molecule was called inactive in assay [2].
Regarding `S=P(N1CC1)(N1CC1)N1CC1`, the Potency entry in [1] and in assay [5] was “inactive” each time. Besides, the call in [2] was inactive.
With `C[Si](C)(C)Cl`, the Potency entry in [1], in assay [6], in assay [3], in [7], in assay [4] and in assay [10] was “inactive” in each case. Further, the Potency result in assay [5] is “inactive”. Moreover, the molecule was classed as inactive in [2].
Consider `NC(=O)c1ccccc1N`, for which the Potency result in assay [1], in assay [6], in assay [3], in assay [4], in assay [8] and in assay [9] was “inactive” in each case. Besides, in [2], the molecule was classed as inactive.
Turning to `Cc1cc(Nc2ccc(O)cc2)ccc1N`, the Potency result in assay [1], in [6], in assay [3], in assay [5] and in assay [9] was “inactive” in each case. The molecule was classed as inactive in assay [2].
On to `c1cc2c3c(c1)ccc1cccc(c13)C2`, for which the Potency in [1] was 56.1 µM (active). In addition, the outcome in assay [2] was inactive. Besides, the Potency result in [6], in assay [3], in [5] and in assay [8] was “inactive” each time.
Turning to `ClC/C=C\CCl`, the Potency entry in [1], in [6], in assay [3], in [8] and in assay [9] was “inactive” in each case. Further, the result in [2] was inactive.
For the molecule `C=CC(=O)OCCC#N`, the Potency result in assay [1], in assay [6], in [3], in assay [7], in assay [4] and in assay [5] was “inactive” in each case. Further, the Potency result in assay [8] and in assay [9] was “inactive” throughout.
For the molecule `NC(=O)C(=O)N/N=C/c1ccc([N+](=O)[O-])o1`, the Potency result in [1], in assay [6], in assay [3], in [4] and in assay [5] was “inactive” throughout. Also, the result in assay [2] was inactive.
In the case of `COC(=O)CC(C)CCC=C(C)C` (configuration not stated), the Potency result in assay [1], in [7], in assay [4], in assay [5], in assay [8] and in assay [9] was “inactive” in each case. For the same molecule, in assay [2], the molecule was called inactive.
Take `CCCCCCCCCCCC(=O)N(CC)CC`: the Potency result in [1], in assay [6], in assay [3], in [7], in assay [10] and in assay [8] was “inactive” in each case. Further, the Potency result in [9] was “inactive”. In assay [2], the molecule was called inactive.
As to `CCN=c1cc2oc3cc(NCC)c(C)cc3c(-c3ccccc3C(=O)OCC)c-2cc1C`, the Potency was 48.8 µM (active) and 27.5 µM (active) in assay [1]; 38.8 µM (active) and 24.5 µM (active) in assay [6]; 48.8 µM (active) and 38.9 µM (active) in assay [4]; 54.7 µM (active) and 54.9 µM (active) in assay [5]. In addition, the call in [2] was inactive. Moreover, in [10], the Potency result is “inactive”.
Turning to `CCCCOc1ccc(C(=O)CCN2CCCCC2)cc1`, the Potency in [1] was 11.9 µM (active). Further, the outcome in assay [2] was inactive. For the same molecule, the Potency entry in assay [6], in assay [3], in assay [7], in assay [4] and in assay [10] was “inactive” in each case.
Regarding `O=Cc1ccc(F)cc1`, the Potency result in assay [1], in assay [6], in assay [3], in assay [7], in [4] and in assay [10] was “inactive” in each case. In addition, the Potency entry in assay [5] and in assay [8] was “inactive” each time. The call in assay [2] was inactive.
As for `CC(=O)Oc1ccc(C2(c3ccc(OC(C)=O)cc3)C(=O)Nc3ccccc32)cc1`, the Potency entry in [1], in assay [6], in [3], in assay [4] and in assay [9] was “inactive” each time. In addition, the call in [2] was inactive.
Turning to `Cc1cccc(Br)c1`, the Potency result in [1], in [3], in assay [4] and in [5] was “inactive” throughout. Moreover, in assay [2], the result was inactive.
